The results in this text go back to paper PMC7862700, “An all-to-all approach to the identification of sequence-specific readers for epigenetic DNA modifications on cytosine”.

The first assay deals with T1, ETV3 (Homo sapiens, UniProt P41162-2 1-143).
T1 sequence: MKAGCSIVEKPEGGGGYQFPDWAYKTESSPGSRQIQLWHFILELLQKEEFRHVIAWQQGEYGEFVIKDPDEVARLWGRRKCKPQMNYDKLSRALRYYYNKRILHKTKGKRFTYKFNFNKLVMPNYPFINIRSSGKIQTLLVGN
Nature of the assay: DAPPL (digital affinity profiling via proximity ligation, sequencing); 10 mM Tris-HCl pH 7.5, 50 mM NaCl, 1 mM DTT, 4% glycerol, room temperature, 30 min; GST-TFs on glutathione beads, 16-mer random dsDNA library, 0.1% formaldehyde crosslink after washing; high values mean tight binding. The settings on record: protein: recombinant; tags: N-terminal GST; dsDNA, one strand shown. In a few lines: (§1)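 A tag-only sample was pooled with DNA-barcoded human transcription factors that had been expressed in yeast as GST fusions and captured on glutathione beads. The pools were incubated for 30 min at room temperature with 200 nmole of a random double-stranded 16-mer DNA library in Tris/NaCl/DTT/glycerol buffer, then washed, crosslinked with 0.1% formaldehyde, proximity-ligated (BsaI/T4 ligase, 1 h, 37 °C), PCR-amplified and sequenced on an Illumina NextSeq500. Binding signal is each hexamer's read frequency for a factor divided by its frequency for the tag-only sample.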
GACTCT: the binding signal was 1.22 fold enrichment (6-mer frequency, TF over GST control).
The same measure, in the same setting: the figure for TTCAAG is 1.42 fold enrichment (6-mer frequency, TF over GST control).
Still for that read-out and setting: next, GCTTTG: 1.15 fold enrichment (6-mer frequency, TF over GST control); TCACCT: 1.2 fold enrichment (6-mer frequency, TF over GST control); TGTTGC: 1.56 fold enrichment (6-mer frequency, TF over GST control).
The same measure, in the same setting: the figure for CCTTAA is 1.35 fold enrichment (6-mer frequency, TF over GST control).
ACTTCC: the binding signal is 9.02 fold enrichment (6-mer frequency, TF over GST control).
Turning to TGTTAA, the binding signal was 1.16 fold enrichment (6-mer frequency, TF over GST control).
Turning to TTACTA, the binding signal was 1.23 fold enrichment (6-mer frequency, TF over GST control).
With GATTCC, the binding signal was 1.24 fold enrichment (6-mer frequency, TF over GST control).
As for TTACTC, the binding signal is 1.29 fold enrichment (6-mer frequency, TF over GST control).
The same measure, in the same setting: the figure for AAGTAA is 1.28 fold enrichment (6-mer frequency, TF over GST control).
Still for that read-out and setting: the figure for ATCTGG is 1.16 fold enrichment (6-mer frequency, TF over GST control); for GAAATC it is 1.42 fold enrichment (6-mer frequency, TF over GST control).
For the sequence AACCCT, the binding signal is 1.27 fold enrichment (6-mer frequency, TF over GST control).
The same measure, in the same setting: the figure for TCTCAC is 1.34 fold enrichment (6-mer frequency, TF over GST control).
Take TTTAAA: the binding signal is 1.22 fold enrichment (6-mer frequency, TF over GST control).
Still for that read-out and setting: the figure for CTATGC is 1.55 fold enrichment (6-mer frequency, TF over GST control).
Same read-out and setting: next, CATCCT: 1.86 fold enrichment (6-mer frequency, TF over GST control); TCTTTG: 1.21 fold enrichment (6-mer frequency, TF over GST control).
Regarding TTGTAT, the binding signal is 1.41 fold enrichment (6-mer frequency, TF over GST control).
As to ATGACC, the binding signal was 1.47 fold enrichment (6-mer frequency, TF over GST control).
On to AATGCC, for which the binding signal is 1.24 fold enrichment (6-mer frequency, TF over GST control).
As for TACTAT, the binding signal was 1.36 fold enrichment (6-mer frequency, TF over GST control).
Turning to TATTCC, the binding signal was 1.64 fold enrichment (6-mer frequency, TF over GST control).
Same read-out and setting: next, TTTCTA: 1.38 fold enrichment (6-mer frequency, TF over GST control); TCTCTA: 1.3 fold enrichment (6-mer frequency, TF over GST control).
Still for that read-out and setting: next, CCGAAC: 1.18 fold enrichment (6-mer frequency, TF over GST control); CTGCGA: 1.32 fold enrichment (6-mer frequency, TF over GST control).
For GTATCC, the binding signal is 2.03 fold enrichment (6-mer frequency, TF over GST control).
On the same count and under the same terms, the figure for TCCTTC is 2.21 fold enrichment (6-mer frequency, TF over GST control).
On the same count and under the same terms, next, TTAACC: 1.38 fold enrichment (6-mer frequency, TF over GST control); ATTATA: 1.28 fold enrichment (6-mer frequency, TF over GST control); TCATTC: 1.21 fold enrichment (6-mer frequency, TF over GST control).
Still for that read-out and setting: next, AAGTTC: 1.48 fold enrichment (6-mer frequency, TF over GST control); TGCTTC: 2.21 fold enrichment (6-mer frequency, TF over GST control).
Turning to ACAATC, the binding signal is 1.14 fold enrichment (6-mer frequency, TF over GST control).
On to TTTCCG, for which the binding signal was 4.06 fold enrichment (6-mer frequency, TF over GST control).
For GATGGC, the binding signal is 1.3 fold enrichment (6-mer frequency, TF over GST control).
Same read-out and setting: next, TCCCAT: 1.32 fold enrichment (6-mer frequency, TF over GST control).

For a further assay, the target named is ETV6 (Homo sapiens, UniProt P41212 1-452). The assay is described as above. The conditions noted are these: protein: recombinant; tags: N-terminal GST; dsDNA, one strand shown. In a few lines: as §1
Chain of ETV6 (P41212 whole entry): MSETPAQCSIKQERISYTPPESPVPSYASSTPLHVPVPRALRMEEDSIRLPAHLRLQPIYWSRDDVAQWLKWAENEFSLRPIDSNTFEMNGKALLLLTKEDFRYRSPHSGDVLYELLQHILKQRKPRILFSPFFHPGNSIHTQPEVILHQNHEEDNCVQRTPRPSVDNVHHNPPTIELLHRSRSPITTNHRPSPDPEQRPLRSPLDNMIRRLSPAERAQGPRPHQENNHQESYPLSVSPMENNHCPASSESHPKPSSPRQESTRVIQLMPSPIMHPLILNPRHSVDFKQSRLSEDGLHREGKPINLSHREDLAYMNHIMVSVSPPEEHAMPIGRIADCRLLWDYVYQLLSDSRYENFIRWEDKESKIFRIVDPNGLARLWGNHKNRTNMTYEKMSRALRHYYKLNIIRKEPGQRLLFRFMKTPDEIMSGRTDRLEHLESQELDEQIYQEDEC
With GACTCT, the binding signal was 1.16 fold enrichment (6-mer frequency, TF over GST control).
The same measure, in the same setting: next, TTCAAG: 1.26 fold enrichment (6-mer frequency, TF over GST control); GCTTTG: 1.24 fold enrichment (6-mer frequency, TF over GST control); TCACCT: 1.19 fold enrichment (6-mer frequency, TF over GST control).
On the same count and under the same terms, the figure for TGTTGC is 1.33 fold enrichment (6-mer frequency, TF over GST control).
Still for that read-out and setting: next, CCTTAA: 1.26 fold enrichment (6-mer frequency, TF over GST control); ACTTCC: 10.9 fold enrichment (6-mer frequency, TF over GST control).
Turning to TGTTAA, the binding signal was 1.16 fold enrichment (6-mer frequency, TF over GST control).
Still for that read-out and setting: the figure for TTACTA is 1.2 fold enrichment (6-mer frequency, TF over GST control); for GATTCC it is 1.14 fold enrichment (6-mer frequency, TF over GST control); for TTACTC it is 1.27 fold enrichment (6-mer frequency, TF over GST control).
As to AAGTAA, the binding signal is 1.45 fold enrichment (6-mer frequency, TF over GST control).
On to ATCTGG, for which the binding signal is 1.1 fold enrichment (6-mer frequency, TF over GST control).
For the sequence GAAATC, the binding signal was 1.49 fold enrichment (6-mer frequency, TF over GST control).
Still for that read-out and setting: next, AACCCT: 1.33 fold enrichment (6-mer frequency, TF over GST control); TCTCAC: 1.32 fold enrichment (6-mer frequency, TF over GST control); TTTAAA: 1.27 fold enrichment (6-mer frequency, TF over GST control).
Take CTATGC: the binding signal is 1.33 fold enrichment (6-mer frequency, TF over GST control).
For the sequence CATCCT, the binding signal is 1.65 fold enrichment (6-mer frequency, TF over GST control).
On to TCTTTG, for which the binding signal was 1.16 fold enrichment (6-mer frequency, TF over GST control).
On the same count and under the same terms, next, TTGTAT: 1.25 fold enrichment (6-mer frequency, TF over GST control); ATGACC: 1.53 fold enrichment (6-mer frequency, TF over GST control); AATGCC: 1.19 fold enrichment (6-mer frequency, TF over GST control).
Same read-out and setting: next, TACTAT: 1.39 fold enrichment (6-mer frequency, TF over GST control); TATTCC: 1.67 fold enrichment (6-mer frequency, TF over GST control); TTTCTA: 1.25 fold enrichment (6-mer frequency, TF over GST control).
The same measure, in the same setting: the figure for TCTCTA is 1.21 fold enrichment (6-mer frequency, TF over GST control).
In the case of CCGAAC, the binding signal is 1.28 fold enrichment (6-mer frequency, TF over GST control).
Still for that read-out and setting: next, CTGCGA: 1.29 fold enrichment (6-mer frequency, TF over GST control).
Turning to GTATCC, the binding signal is 1.79 fold enrichment (6-mer frequency, TF over GST control).
With TCCTTC, the binding signal was 2.31 fold enrichment (6-mer frequency, TF over GST control).
Same read-out and setting: the figure for TTAACC is 1.32 fold enrichment (6-mer frequency, TF over GST control).
As to ATTATA, the binding signal is 1.3 fold enrichment (6-mer frequency, TF over GST control).
The same measure, in the same setting: next, TCATTC: 1.24 fold enrichment (6-mer frequency, TF over GST control); AAGTTC: 1.52 fold enrichment (6-mer frequency, TF over GST control).
Same read-out and setting: next, TGCTTC: 2.45 fold enrichment (6-mer frequency, TF over GST control); ACAATC: 1.12 fold enrichment (6-mer frequency, TF over GST control); TTTCCG: 4.37 fold enrichment (6-mer frequency, TF over GST control).
For the sequence GATGGC, the binding signal is 1.31 fold enrichment (6-mer frequency, TF over GST control).
Same read-out and setting: next, TCCCAT: 1.37 fold enrichment (6-mer frequency, TF over GST control).
